# Test results from PubChem BioAssay (NCATS).
# Several values for one entry are separate records, joined by “and”; a condition that tells them apart may be missing. Equal entries are not always repeated. Results filed as inconclusive are left out. Activity calls are given as the source filed them. Unless noted, calls come from the whole dose curve; as a rule, active = well fitted curve in the direction sought with a large enough effect; inconclusive = small, poorly fitted or top-dose-only effect, or another doubt; inactive = no such curve, though single readings can be large; an effect the other way counts as inactive or inconclusive.
# Experiments:
# [1] = target: T1, Hexokinase-4 (Homo sapiens) + Glucokinase regulatory protein (Homo sapiens) (UniProt P35557+Q14397); assay: qHTS assay for inhibitors of recombinant human GCK-GKRP interaction: ADP-Glo assay (AID 743206); settings: ADP-Glo luminescence, 60 min; series mostly up to 76.9 µM;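 note: plate controls were DMSO plus enzyme for no effect and no enzyme for full effect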
# Summary of the method: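 Pin-transferred compounds meet a 15 nM GST-GCK/15 nM FLAG-GKRP/2 uM S6P mix (dispense concentrations). ATP is then added to 0.4 mM final with 5 mM glucose, and the reaction runs 60 min at room temperature. ADP is quantified luminescently.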
# [2] = target: T1, Hexokinase-4 (Homo sapiens) + Glucokinase regulatory protein (Homo sapiens); assay: qHTS assay for inhibitors of recombinant human GCK-GKRP interaction: HTRF assay (AID 743207); settings: recombinant GCK-GKRP HTRF binding, 60 min, with sorbitol-6-phosphate; series mostly up to 57.5 µM;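 note: 0% = DMSO with GCK present and -100% = DMSO wells lacking GCK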
# Summary of the method: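 HTRF read-out (ex 320 nm; 615/665 nm emission) after 60 min RT equilibration of 5 nM GST-GCK, 5 nM FLAG-GKRP, 2 uM S6P, compound and anti-FLAG/anti-GST detection antibodies; signal normalized between DMSO wells with and without GCK.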
# [3] = qHTS profiling of the MIPE4 collection as inhibitors of Plasmodium falciparum (3D7) proliferation (AID 743344; call rule not given here;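 note: scaled between DMSO vehicle wells and 0.29 µM artemisinin as full inhibition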); settings: P. falciparum 3D7 in erythrocytes, SYBR Green DNA fluorescence, 72 h; at 28.5 µM (top of the series) unless noted
# Summary of the method: (§1)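 Parasite DNA was quantified by SYBR Green I fluorescence (ex 485, em 535 nm) after overnight lysis in saponin/Triton buffer at room temperature. Cultures at 0.3% parasitemia and 2.5% hematocrit were first exposed to compound for 72 h at 37 C; signals were normalised to artemisinin (0.29 uM) and vehicle wells.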
# [4] = qHTS profiling of the MIPE4 collection as inhibitors of Plasmodium falciparum (DD2) proliferation (AID 743345; call rule not given here); settings: P. falciparum Dd2 in erythrocytes, SYBR Green DNA, 72 h; at 28.5 µM (top of the series) unless noted
# Summary of the method: as §1
# [5] = qHTS profiling of the MIPE4 collection as inhibitors of Plasmodium falciparum (DD2) proliferation (Rep 2) (AID 743346; call rule not given here); settings: P. falciparum Dd2 in erythrocytes, SYBR Green DNA, 72 h; at 28.5 µM (top of the series) unless noted
# Summary of the method: as §1
# [6] = qHTS profiling of the MIPE4 collection as inhibitors of Plasmodium falciparum (HB3) proliferation (AID 743347; call rule not given here;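 note: plate controls were DMSO vehicle wells for no effect and artemisinin wells for full effect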); settings: P. falciparum HB3 in erythrocytes, SYBR Green DNA, 72 h; at 28.5 µM (top of the series) unless noted
# Summary of the method: as §1
# [7] = High-throughput drug toxicity screening in the BPDCN cell line Gen2.2 (AID 1224824; call rule not given here;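 note: cells exposed to compounds for 48 h before reading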); settings: Gen2.2 BPDCN cells; at 45.8 µM (top of the series) unless noted
# Summary of the method: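 CellTiter-Glo luminescence after 48 h compound exposure of Gen2.2 cells; percent activity set with DMSO as 100% and bortezomib (9.2 uM final) as 0%. Cells seeded at 500 per well, RPMI + 10% FBS, 37 °C.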
# [8] = High-throughput drug toxicity screening in the BPDCN cell line Cal-1 (AID 1224825; call rule not given here); settings: Cal-1 BPDCN cell viability, qHTS; at 45.8 µM (top of the series) unless noted
# Summary of the method: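 CellTiter-Glo luminescence after 48 h compound exposure; percent activity scaled with DMSO as 100% and bortezomib (9.2 uM final) as 0%. Cal-1 cells seeded at 500/well in RPMI, 10% FBS, no phenol red.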
# [9] = qHTS assay for measurement of the activity of small molecule inhibitors on Zika virus induced Caspase-3 activity in human iPSC derived neural progenitor cells (hNPCs) (AID 1224857); settings: hNPCs ZIKV-induced caspase-3/7, Caspase-Glo luminescence, 6 h; series mostly up to 45.7 µM; note: % of control where 0% means no effect; nearly all actives have a fitted effect of over 65% in size
# Summary of the method: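 hNPCs seeded 350 cells/well, cultured 16–20 h; compounds added 1 h before ZIKV (2 FFU/cell), 37 C 6 h. Caspase-Glo 3/7 luminescence after 30 min RT; % inhibition from induction scaled to uninfected (0%) and infected (100%) wells.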
# [10] = qHTS Screen of the MIPE 4.0 Collection Against Ewings Sarcoma (TC32) (AID 1259256); settings: TC32 Ewing sarcoma viability, CellTiter-Glo, 48 h; series mostly up to 45.8 µM; note: potency is the fitted concentration of half-maximal effect; nearly all actives have a fitted effect of over 45% in size
# Summary of the method: (§2)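 Log-phase cells in RPMI with 5% FBS attached for 4 h, then received compounds as a titration for 48 h at 37C, 5% CO2. Viability was read by CellTiter-Glo luminescence and normalized to DMSO and no-cell wells.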
# [11] = qHTS Assay for Identifying Gametocytocidal Compounds (AID 743244);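 note: % is set by controls: 0 for no effect and ±100 for the full control effect; actives lower the fluorescent signal which means gametocytes are killed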; settings: P. falciparum 3D7 stage III-V gametocytes, alamarBlue, 72 h; max response: stronger effect = lower value
# Summary of the method: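 P. falciparum 3D7 stage III–V gametocytes (20,000 cells/well) were exposed to compounds for 72 h at 37 °C, 5% CO2. AlamarBlue was then added for 24 h; decreased resorufin fluorescence (Ex 525/Em 598 nm) indicated loss of viability.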
# [12] = qHTS assay for cell viability of HEK293 cells (AID 743288); settings: ATP luminescence (CellTiter-Glo), 18 h; max response: stronger effect = lower value; note: % is set by controls: 0 for no effect and ±100 for the full control effect; nearly all actives have a fitted effect of over 50% in size
# Summary of the method: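 ATP luminescence (CellTiter-Glo) reports metabolically competent cell number after parental HEK293 cells, 2,000/well, were treated with DMSO-dissolved compounds for 18 h at 37 C; reagent incubation 30 min, room temperature.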
# [13] = qHTS assay for cell viability of the p53RE-bla HCT-116 cell line (AID 743292); settings: p53RE-bla HCT-116 viability, ATP luminescence, 16 h; series mostly up to 95 µM; note: % is set by controls: 0 for no effect and ±100 for the full control effect; nearly all actives have a fitted effect of over 55% in size
# Summary of the method: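 Viability of compound-treated p53RE-bla HCT-116 cells is taken from ATP-dependent luciferase luminescence. Treatment lasts 16 h at 37 C after a 5 h settling period; detection follows 30 min at room temperature.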
# [14] = qHTS profiling for inhibitors of Plasmodium falciparum (3D7) proliferation (AID 743322);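 note: infected erythrocytes exposed to compound for 72 h before lysis; 100% = DMSO vehicle wells and 0% = 0.29 µM artemisinin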; settings: P. falciparum 3D7 proliferation
# Summary of the method: as §1
# [15] = qHTS profiling for inhibitors of Plasmodium falciparum (DD2) proliferation (AID 743323; call rule not given here); settings: lower = more inhibition
# Summary of the method: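 P. falciparum Dd2-infected erythrocytes (0.3% parasitemia, 2.5% hematocrit) exposed 72 h at 37 C, 5% CO2. Lysis with SYBR Green, overnight at room temperature, fluorescence 485/535 nm; normalized to 0.29 uM artemisinin and DMSO.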
# [16] = qHTS profiling for inhibitors of Plasmodium falciparum (HB3) proliferation (AID 743324); settings: Plasmodium falciparum HB3 blood-stage proliferation;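 note: 100% = DMSO vehicle wells and 0% = artemisinin-treated control wells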
# Summary of the method: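 SYBR Green fluorescence (485 ex/535 em) of lysed cultures, incubated overnight at room temperature in the dark, quantifies parasite DNA. Infected erythrocytes at 0.3% parasitemia and 2.5% hematocrit were exposed 72 h; values normalized to DMSO and 0.29 uM artemisinin controls.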
# [17] = qHTS Screen of the MIPE 4.0 Collection Against Ewings Sarcoma (RDES) (AID 1259252); settings: RD-ES Ewing sarcoma viability, CellTiter-Glo, 48 h; series mostly up to 45.8 µM; note: nearly all actives have a fitted effect of over 35% in size; note: potency is the fitted concentration of half-maximal effect
# Summary of the method: as §2
# [18] = qHTS Screen of the MIPE 4.0 Collection Against Ewings Sarcoma (TC71) (AID 1259253); settings: TC71 Ewing sarcoma viability, CellTiter-Glo, 48 h; series mostly up to 45.8 µM; note: nearly all actives have a fitted effect of over 40% in size; note: potency is the fitted concentration of half-maximal effect
# Summary of the method: as §2
# [19] = qHTS Screen of the MIPE 4.0 Collection Against Ewings Sarcoma (EW8) (AID 1259255); settings: EW8 Ewing sarcoma viability, CellTiter-Glo, 48 h; series mostly up to 45.8 µM; note: potency is the fitted concentration of half-maximal effect; nearly all actives have a fitted effect of over 35% in size
# Summary of the method: as §2
# T1 sequence (P35557 whole entry, looked up): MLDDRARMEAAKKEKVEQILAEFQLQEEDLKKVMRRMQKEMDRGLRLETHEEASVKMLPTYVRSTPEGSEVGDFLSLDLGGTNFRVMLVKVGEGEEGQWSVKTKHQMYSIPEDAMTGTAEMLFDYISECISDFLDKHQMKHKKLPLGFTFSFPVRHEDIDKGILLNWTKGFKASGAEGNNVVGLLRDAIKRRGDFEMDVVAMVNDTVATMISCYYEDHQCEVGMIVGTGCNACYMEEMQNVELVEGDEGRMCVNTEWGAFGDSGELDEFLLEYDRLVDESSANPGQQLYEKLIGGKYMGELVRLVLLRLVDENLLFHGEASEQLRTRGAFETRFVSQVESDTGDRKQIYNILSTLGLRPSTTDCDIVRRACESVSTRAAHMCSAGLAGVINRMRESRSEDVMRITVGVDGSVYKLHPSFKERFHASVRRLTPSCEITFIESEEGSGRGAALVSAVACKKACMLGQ
# T1 sequence (Q14397 whole entry, looked up): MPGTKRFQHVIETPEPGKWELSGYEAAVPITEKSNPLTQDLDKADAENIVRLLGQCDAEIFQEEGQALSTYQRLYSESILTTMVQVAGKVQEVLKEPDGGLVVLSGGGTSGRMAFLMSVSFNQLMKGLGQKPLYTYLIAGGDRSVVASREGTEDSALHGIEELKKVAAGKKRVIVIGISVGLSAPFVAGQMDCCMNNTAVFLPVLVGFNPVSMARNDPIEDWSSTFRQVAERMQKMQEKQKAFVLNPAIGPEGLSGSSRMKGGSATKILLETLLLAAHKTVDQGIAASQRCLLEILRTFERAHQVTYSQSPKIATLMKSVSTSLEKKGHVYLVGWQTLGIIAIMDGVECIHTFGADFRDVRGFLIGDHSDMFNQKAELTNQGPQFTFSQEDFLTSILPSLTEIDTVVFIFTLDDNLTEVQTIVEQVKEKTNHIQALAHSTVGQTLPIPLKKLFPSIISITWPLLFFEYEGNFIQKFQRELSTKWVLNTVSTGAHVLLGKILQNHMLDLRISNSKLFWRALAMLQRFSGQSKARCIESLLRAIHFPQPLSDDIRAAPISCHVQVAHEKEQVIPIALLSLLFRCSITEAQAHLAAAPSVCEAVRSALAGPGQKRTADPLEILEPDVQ
smiles,measurement,setting,value
CN1CCN(CCCN2c3ccccc3Sc3ccc(Cl)cc32)CC1,Potency,[1],inactive
same,Potency,[2],inactive
same,"parasite growth, % of DMSO control",[3],6.12%
same,"parasite growth remaining, % of DMSO control (lower = more inhibition)",[4],13%
same,"parasite growth, % of control (lower = inhibition)",[5],28.4%
same,"growth, % of control",[6],7.64%
same,"cell viability, % of control (lower = more cytotoxic)",[7],107%
same,viability (% of control),[8],22.7%
same,Potency,[9],inactive
same,Potency,[10],26.4 µM (active)
Cc1ccc(-c2cc(C(F)(F)F)nn2-c2ccc(S(N)(=O)=O)cc2)cc1,max response,[11],2.3% (inactive) and -2.23% (inactive)
same,max response,[12],-4.48% (inactive)
same,Potency,[13],inactive
same,remaining parasite growth % (stronger effect = lower value),[14]; at 28.7 µM (top of the series),17.6%
same,remaining parasite growth % (stronger effect = lower value),[14]; at 57.5 µM (top of the series),11.7%
same,"activity, percent of control",[15]; at 28.7 µM (top of the series),45.8%
same,"activity, percent of control",[15]; at 57.5 µM (top of the series),21.2%
same,"remaining proliferation (% of control), lower = more inhibition",[16]; at 28.7 µM (top of the series),12.9%
same,"remaining proliferation (% of control), lower = more inhibition",[16]; at 57.5 µM (top of the series),16%
same,"parasite growth, % of DMSO control",[3],21.9%
same,"parasite growth, % of control (lower = inhibition)",[5],35%
same,"growth, % of control",[6],7.95%
same,"cell viability, % of control (lower = more cytotoxic)",[7],250%
same,viability (% of control),[8],90.2%
same,Potency,[9],inactive
same,Potency,[17],4.18 µM (active)
same,Potency,[18],13.2 µM (active)
same,Potency,[19],20.9 µM (active)
same,Potency,[10],11.8 µM (active)
CCOC(=O)c1ncn2c1CN(C)C(=O)c1cc(F)ccc1-2,Potency,[1],inactive
same,Potency,[2],inactive
same,max response,[11],2.86% (inactive) and 37.5% (inactive)
same,"cell viability, % of control (lower = more cytotoxic)",[7],100%
same,viability (% of control),[8],17.4%
same,Potency,[9],inactive
same,Potency,[17],inactive
same,Potency,[18],inactive
same,Potency,[10],13.2 µM (active)
CC[C@@]1(O)C(=O)OCc2c1cc1n(c2=O)Cc2cc3c(CN(C)C)c(O)ccc3nc2-1,max response,[11],27.1% (inactive) and 13.5% (inactive)
same,remaining parasite growth % (stronger effect = lower value),[14]; at 28.7 µM (top of the series),11.5%
same,"activity, percent of control",[15]; at 28.7 µM (top of the series),12.8%
same,"parasite growth, % of DMSO control",[3],13.9%
same,"parasite growth, % of control (lower = inhibition)",[5],33.7%
same,"growth, % of control",[6],21.3%
same,"cell viability, % of control (lower = more cytotoxic)",[7],14.6%
same,viability (% of control),[8],3.81%
same,Potency,[9],inactive
same,Potency,[17],0.0332 µM (active)
same,Potency,[18],0.0372 µM (active)
same,Potency,[19],0.0332 µM (active)
Clc1ccc(C(c2ccccc2Cl)C(Cl)Cl)cc1 (configuration not stated),Potency,[1],inactive
same,Potency,[2],inactive
same,max response,[11],-1.64% (inactive) and 6.44% (inactive)
same,"parasite growth, % of DMSO control",[3],24.3%
same,"parasite growth remaining, % of DMSO control (lower = more inhibition)",[4],51.1%
same,"parasite growth, % of control (lower = inhibition)",[5],54.8%
same,"growth, % of control",[6],50.8%
same,"cell viability, % of control (lower = more cytotoxic)",[7],22.5%
same,viability (% of control),[8],18.1%
same,Potency,[9],inactive
O=C1Cc2cc(CCN3CCN(c4nsc5ccccc45)CC3)c(Cl)cc2N1,Potency,[1],inactive
same,Potency,[2],inactive
same,max response,[11],-0.117% (inactive) and 9.6% (inactive)
same,"parasite growth, % of DMSO control",[3],14.8%
same,"parasite growth, % of control (lower = inhibition)",[5],20.5%
same,"growth, % of control",[6],9.47%
same,"cell viability, % of control (lower = more cytotoxic)",[7],199%
same,viability (% of control),[8],94.5%
same,Potency,[9],inactive
same,Potency,[18],23.5 µM (active)
same,Potency,[19],23.5 µM (active)
same,Potency,[10],23.5 µM (active)
